Sampled rows, rich in hits. Any-hit rate of the full collection: about 10%.
G9a block: inhibitors of human histone lysine methyltransferase G9a; Potency, µM (doses to about 102 µM), for inactives: at the top dose activity, negative = inhibition, most hits filed as inhibitors; G9a H3K9 monomethylation, AlphaScreen, 2 h; actives 8.8% (n = 350,000); AID 504332; further: potency means the concentration at half of the fitted maximal effect; on the % scale 0 is the no-effect control and ±100 the full control effect; nearly all actives have a fitted effect of over 75% in size
Target sequence (Q96KQ7 913-1193 limits assumed): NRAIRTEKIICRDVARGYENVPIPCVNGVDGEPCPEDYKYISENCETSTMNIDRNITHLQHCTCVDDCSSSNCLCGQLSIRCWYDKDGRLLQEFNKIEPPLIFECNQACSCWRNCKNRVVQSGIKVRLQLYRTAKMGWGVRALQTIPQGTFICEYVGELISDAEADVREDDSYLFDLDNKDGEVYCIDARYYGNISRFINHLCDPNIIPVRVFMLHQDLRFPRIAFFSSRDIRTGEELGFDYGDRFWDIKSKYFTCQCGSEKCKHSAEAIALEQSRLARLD
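AlphaScreen read-out: biotin-H3K9 peptide (500 nM) methylation by 20 nM enzyme with 20 uM SAM, 2 h at room temperature after 15 min compound preincubation; anti-monomethyl H3K9 antibody plus donor/acceptor beads, 10 min dark.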
HP1b binding inh: inhibitors of HP1-beta chromodomain binding to methylated histone tails; actives 0.56% (n = 390,000); Potency, µM (doses to about 114 µM), for inactives: at the top dose activity change, negative = inhibition, most hits filed as inhibitors; AlphaScreen HP1-beta / biotin-H3K9me3 peptide binding; further: potency means the concentration at half of the fitted maximal effect; nearly all actives have a fitted effect of over 70% in size
Target sequence (P83916 whole entry, looked up): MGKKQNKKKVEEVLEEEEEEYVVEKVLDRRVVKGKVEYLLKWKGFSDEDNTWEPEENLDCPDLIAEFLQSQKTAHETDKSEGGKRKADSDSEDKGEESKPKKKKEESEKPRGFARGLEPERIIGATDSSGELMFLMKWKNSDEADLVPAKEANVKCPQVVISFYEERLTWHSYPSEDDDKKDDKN
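HP1-beta protein (50 nM final) preincubated 30 min at room temperature with biotinylated H3(1-18)K9me3 peptide (50 nM) in PBS pH 7.4, 0.01% Tween-20, then compound added for 30 min. AlphaScreen streptavidin donor/nickel chelate acceptor beads (10 ug/mL final), 30 min dark, luminescence read.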
BAZ2B block: BAZ2B (human) inhibition; Q9UIF8; actives 4.4% (n = 360,000); AlphaScreen BAZ2B-H3K14Ac peptide displacement; Potency, µM (series often up to 114 µM), inactives show at the highest dose activity change, negative = inhibition, most hits filed as inhibitors; further: potency means the concentration at half of the fitted maximal effect; on the % scale 0 is the no-effect control and ±100 the full control effect; nearly all actives have a fitted effect of over 60% in size
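Complex of BAZ2B and biotin-H3K14Ac (50 nM apiece) forms over 30 min at RT, then faces library compounds up to 110 uM for another 30 min; AlphaScreen beads added, 20 min dark incubation, luminescence read.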
JMJD2A Tudor: blocks the human JMJD2A Tudor domain. actives 4.4% (n = 390,000). O75164. Potency, µM (series often up to 114 µM), without a hit: top-dose activity change, negative = inhibition, hits mostly inhibitors. AlphaScreen JMJD2A-Tudor / H3K4me3 peptide binding; further: potency means the concentration at half of the fitted maximal effect; on the % scale 0 is the no-effect control and ±100 the full control effect; nearly all actives have a fitted effect of over 50% in size
GLS inhibitor: inhibitors of human glutaminase (GLS); actives 0.21% (n = 410,000); AID 624170; Potency, µM (series often up to 45.5 µM), without a hit: at the highest dose activity change, negative = inhibition, usual class: inhibitors; GLS enzymatic activity, qHTS titration; further: potency means the concentration at half of the fitted maximal effect; on the % scale 0 is the no-effect control and ±100 the full control effect
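hKGA in 45 mM KH2PO4 (pH 8.2), 0.02% Tween-20 with compound, then 1mM L-Glutamine (stock as added) plus glutamate oxidase/HRP/Amplex red coupling mix. Fluorescence read initially and after 30 min at RT; signal change reflects glutamate formation.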
ME-1 prolif: ME-1 cell growth inhibition. shares compounds with BAZ2B block. ME-1 cell proliferation, ATP luminescence, 48 h. Potency, µM (titrated, usually from 56.1 µM), for the others: top-dose activity change, negative = inhibition, actives largely listed as inhibitors. actives 20% (n = 140)
The depositor's hits bear a star; u = inconclusive; x = no result shown; [ ] = another dose, or the depositor's remark. The call rests on the fitted dose curve; in most records, active means well fitted curve in the direction sought with a large enough effect; inconclusive means small, poorly fitted or top-dose-only effect, or another doubt; inactive means no such curve, though single readings can be large; an effect the other way counts as inactive or inconclusive.

SMILES	G9a block	HP1b binding inh	BAZ2B block	JMJD2A Tudor	GLS inhibitor	ME-1 prolif
C=C1c2cccc(O)c2C(O)=C2C(=O)[C@@]3(O)C(O)=C(C(N)=O)C(=O)[C@@H](N(C)C)[C@@H]3[C@@H](O)[C@H]12	4µM*	x	x	x	u	-3%
Cc1cc(O)c(C=O)c2c1C(=O)Oc1c(COC(=O)/C=C/C(=O)O)c(O)c(C(=O)O)c(C)c1O2	u	x	x	x	x	10%
Cc1cccc(NC(=S)N(CCN(C)C)C(C)c2ccccn2)c1 (centres undefined)	22%[12.7 µM]	25%	56µM*	-10%	27%	-8%[25.6 µM]
Cc1ccc(-n2nc3c(c2NC(=O)c2ccco2)CS(=O)(=O)C3)c(C)c1	-25%	28%	-4%	-11%	9%	x
CN(C)c1nc(-c2ccccn2)nnc1-c1ccccc1	24%	48%	0.79µM*	4µM*	9%	16µM*
CN(c1ccccc1C(=O)N1CCOCC1)S(C)(=O)=O	8%[59 µM]	32%	10%	6%	-13%	x
Cn1c(SCC(=O)N/N=C/c2cc([N+](=O)[O-])ccc2O)nnc1-c1ccccc1	-2%	32%	-1%	u	-3%	x
CCCNC(=O)N1CCC(C(=O)c2cccc(F)c2)CC1	29%	54%	2%	11%	-13%	x
COc1ccc(Oc2nc(-c3ccccn3)ncc2OC)cc1	u	32%	28µM*	89µM*	5%	u
O=c1cc2c(=O)oc3cc(O)c(O)oc3c2c(O)c1O	x	1.6µM*	1.8µM*	1.4µM*	u	-15%
COc1ccc(-n2c(SCC(=O)Nc3ccccc3OC)nc(O)c(Cc3ccccc3)c2=O)cc1	x	24%	-2%	-21%	9%	x
CC(=O)NCCNc1nc(-c2c(C)noc2C)nc2ccccc12	-41%[0.501 µM]	x	x	x	x	x
O=C(C1COc2ccccc2O1)N(Cc1cccnc1)c1nc2ccc(F)cc2s1 (centres undefined)	5%[59 µM]	34%	-3%	-24%	3%	x
O=C(O[C@@H]1OC2COC(=O)c3cc(O)c(O)c(O)c3-c3c(cc(O)c(O)c3O)C(=O)O[C@@H]([C@H]1O)[C@@H]2O)c1cc(O)c(O)c(O)c1	1.6µM*	-74%	0.79µM*	x	28%	u
O=C1CSC(=S)N1/N=C/c1ccc(O)c(O)c1O	1.3µM*	1.8µM*	2.8µM*	3.2µM*	u	u
O=C(NC(=S)NNC(=O)c1ccccc1O)c1ccco1	u	1%	u	35µM*	60%	u
CN(CC(=O)Nc1ccccc1C(F)(F)F)C(=O)COc1cccnc1[N+](=O)[O-]	-42%	36%	-7%	7%	0%	x
Cc1ccsc1CN(Cc1ccco1)C(=O)c1ccc(Cl)cc1	33%[59 µM]	72%	36%	22%	0%	x
N#CC(c1ccccc1)c1ccc(=O)[nH]n1 (centres undefined)	x	17%	20%	-15%	11%	x
O=[N+]([O-])c1ccccc1Nc1ccccc1[N+](=O)[O-]	x	22%	x	-19%	-1%	x
Brc1ccc(Cn2c(-c3ccc(Br)o3)nc3ccccc32)o1	40µM*	-8%	13µM*	-21%	-2%	u
CCOc1ccc(C2C(C(=O)c3cccs3)=C(O)C(=O)N2Cc2cccnc2)cc1 (centres undefined)	u	40%	3%	-16%	9%	x
Cc1nc2ccccc2cc1C(=O)O	u	36%	-15%	-12%	6%	x
CCOc1cc(C(=O)CCC(=O)OCC(=O)Nc2ccc(F)cc2)ccc1O	-8%	22%	15%	-11%	15%	x
COc1cc(O)c2c(c1)oc(=O)c1c3cc(O)c(O)cc3oc21	x	x	x	x	x	32µM*
COc1ccccc1CCNC(=O)c1ccccc1SCC(=O)N1CCCC1	20%[12.7 µM]	28%	1%	-7%	-7%	x
CO/N=C1\CN(c2nc3c(cc2F)c(=O)c(C(=O)O)cn3C2CC2)CC1CN (centres undefined)	-7%[2.33 µM]	x	x	x	-6%	u

Screening data: PubChem BioAssay, National Center for Advancing Translational Sciences (NCATS)
